Potency and affinity values are given separately. Records with an inconclusive call do not appear. Activity calls are given as the source filed them. Unless noted, how the calls were made is not given here.
Key:
[1] = PAX8 transcriptional activity inhibition in RMG-I – RMG-I cells, luciferase, cherry-pick, dose response (AID 687027;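 active means every replicate test run called active, with the signal dropping as expected and potency within twice the top valid dose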)
[2] = RMG-1 ovarian cancer cell viability loss – cherry-pick, dose response (AID 687029;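 active means signal drop whose fitted half-maximal concentration is at most twice the top valid dose, in every test run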;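 further: cells exposed to compound for 96 hours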)
[3] = CMV-driven luciferase expression suppression in HEK293 – cell-based, luminescence, dry powder, counter-screen for Pax8 inhibitor project, dose response (AID 743020;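 active means signal-lowering compounds whose fitted half-maximal concentration is at or below twice the top tested dose in every run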;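 further: HEK293 cells stably expressing the CMV luciferase reporter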)
[4] = general cell-killing toxicity readout – plate reader, dry powder samples, cytotoxicity control for PAX8 inhibitor project, dose response (AID 743021)
[5] = IOSE-T80 viability loss, PAX8-independent line – cell-based, cherry-pick, selectivity assay for PAX8 inhibitor project, dose response (AID 687032;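 active means fitted half-maximal concentration for viability loss no higher than twice the top valid dose, in every repeat run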;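 further: cells exposed to compound for 96 h before reading; 0% = neutral control wells and -100% = 2 µM mitoxantrone kill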)
[6] = IGROV1 cell killing – plate reader, dry powder samples, PAX8 inhibitor project, dose response (AID 743043);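 further: more negative means fewer viable cells or more cytotoxicity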
[7] = OVCAR-3 cell viability loss – plate reader, dry powder samples, PAX8 inhibitor project, dose response (AID 743044); settings: max activity: at 35 µM, stronger effect = lower value unless noted
[8] = toxicity toward immortalized ovarian surface epithelium – cell-based, plate reader, dry powder samples, cytotoxicity control for PAX8 inhibitor project, dose response (AID 743045);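 further: 0% = neutral control median and -100% = positive control median; more negative values mean more cell killing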
[9] = A2780 cell killing – plate reader, dry powder samples, cytotoxicity control, dose response (AID 743046);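 further: 0% = neutral control wells and -100% = cytotoxic reference compound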
[10] = OVCAR8 cell viability loss – plate reader, dry powder samples, PAX8 project, dose response (AID 743197)

O=C(/C=C/c1ccc(Cl)cc1Cl)N1CCN(c2ccccc2[N+](=O)[O-])CC1
inactive: outcome [1] | outcome [2] | outcome [3] | outcome [4]

O=C(Cn1cc(C(F)(F)F)ccc1=O)Nc1ccc2c(c1)OCO2
inactive: outcome [1] | outcome [2] | outcome [3] | outcome [4]

O=C(NC1CCCCCC1)C1c2ccccc2C(=O)N1Cc1cccs1 (stereo unspecified)
inactive: outcome [1] | outcome [2] | outcome [3] | outcome [4]

O=C(CCN1C(=O)/C(=C/c2ccccc2Cl)SC1=S)Nc1ccccc1C(=O)O
inactive: outcome [1] | outcome [2] | outcome [3] | outcome [4]

CC(=O)Nc1ccc(C(=O)CSc2cc(C)c3cccc(C)c3n2)cc1
inactive: outcome [1] | outcome [2] | outcome [5] | outcome [4]

O=C(/C=C/c1c(Cl)nc2ccccn12)Nc1ccc(F)cc1
inactive: outcome [1] | outcome [2] | outcome [5] | outcome [4]

O=C(/C=C/c1ccco1)Nc1nc(-c2ccccc2)cs1
inactive: activity change, negative = inhibition [1] 99.9% [at 8 µM] | outcome [2] | outcome [5] | outcome [4]

Cc1nn(CCO)c2nc(-c3cccs3)cc(C(F)(F)F)c12
inactive: outcome [1] | outcome [2] | outcome [5] | outcome [4]

O=C(O)C1C=CC(C(=O)O)c2ccccc21 (stereo unspecified)
inactive: outcome [1] | outcome [2] | outcome [3] | outcome [4]

CCCCC(=O)N1CCN(c2ccc(OC)cc2[N+](=O)[O-])CC1
inactive: outcome [1] | outcome [2] | outcome [5] | outcome [4]

Cc1cccc(OCc2nc(-c3cccnc3)no2)c1
inactive: outcome [1] | outcome [2] | outcome [5] | outcome [4]

COc1ccc(NC(=O)c2nn(C34CC5CC(CC(C5)C3)C4)cc2[N+](=O)[O-])cc1
inactive: outcome [1] | outcome [2] | outcome [3] | outcome [4]

COc1ccc(NC(=O)C[C@H]2C(=O)N(c3ccc(OC)cc3)C[C@@H]2C)cc1
inactive: outcome [1] | outcome [2] | outcome [3] | outcome [4]

COc1ccc(-c2cn(CC[C@@H]3CC[C@H](NC(=O)Cc4ccccn4)[C@@H](CO)O3)nn2)cc1
inactive: outcome [1] | outcome [2] | outcome [5] | outcome [4] | outcome [6] | max activity [7] -8.11% [at 8 µM, stronger effect = lower value] | outcome [8] | outcome [9] | outcome [10]

COc1ccc2oc(C)c(C(=O)c3ccc([N+](=O)[O-])cc3)c2c1
inactive: outcome [1] | outcome [2] | outcome [5] | outcome [4]

Fc1ccc(CSc2ccc(-c3ccco3)nn2)cc1
inactive: outcome [1] | outcome [2] | outcome [5] | outcome [4]

O=[N+]([O-])c1ccc2nc(SCc3cn4ccccc4n3)[nH]c2c1
inactive: outcome [1] | outcome [2] | outcome [5] | outcome [4]

O=C1c2cccc3c(O)ccc(c23)C(=O)N1c1ccc(Cl)cc1
inactive: outcome [1] | outcome [2] | outcome [5] | outcome [4]

Nc1ncn([C@H]2C[C@H](O)[C@@H](CO)O2)c(=O)n1
inactive: outcome [1] | outcome [2] | outcome [3] | outcome [4]

O=C(CSc1cccc[n+]1[O-])Nc1cc(S(=O)(=O)N2CCOCC2)ccc1N1CCOCC1
inactive: outcome [1] | outcome [2] | outcome [5] | outcome [4]

COc1ccc(C(C)NC(=O)c2ccc(Br)cc2)cc1OC (stereo unspecified)
inactive: outcome [1] | outcome [2] | outcome [3] | outcome [4]

COc1ccc(C2CC(c3ccc(Br)cc3)=NN2C(=S)Nc2ccccc2)cc1 (stereo unspecified)
inactive: outcome [1] | outcome [2] | outcome [5] | outcome [4]

Cc1cccc(C(=O)Oc2ccc(/C=N/NC(=O)c3ccccc3O)cc2)c1
inactive: outcome [1] | outcome [2] | outcome [5] | outcome [4]

O=C(O)CC(NC(=O)C1c2ccccc2Oc2ccccc21)c1ccc(OC2CCCC2)cc1 (stereo unspecified)
inactive: outcome [1] | outcome [2] | outcome [3] | outcome [4]

CC1CCN(CCOc2ccc(OCc3ccccc3)cc2)CC1
inactive: outcome [1] | outcome [2] | outcome [5] | outcome [4]

COC1OC(COCc2ccccc2)C2OC(C)(C)OC2C1O (stereo unspecified)
inactive: outcome [1] | outcome [2] | outcome [3] | outcome [4]

CCN(C(=O)COC(=O)c1ccc(S(=O)(=O)N2CCCc3ccccc32)cc1)C1CCS(=O)(=O)C1 (stereo unspecified)
inactive: outcome [1] | outcome [2] | outcome [5] | outcome [4]

COc1ccccc1NC1=Nc2cccc3cccc1c23
inactive: outcome [1] | outcome [2] | outcome [5] | outcome [4]

O=C(CSc1nc2ccccc2s1)NCCOc1ccccc1
inactive: outcome [1] | outcome [2] | outcome [5] | outcome [4]

Cc1cc(OCCCn2cnc3ccccc3c2=O)ccc1[N+](=O)[O-]
inactive: outcome [1] | outcome [2] | outcome [3] | outcome [4]

Nc1ccc2c(c1)CC(=O)c1ccccc1S2
inactive: outcome [1] | outcome [2] | outcome [3] | outcome [4]

COc1ccc(O)c(C(c2c(C)[nH][nH]c2=O)c2c(C)[nH][nH]c2=O)c1
inactive: outcome [1] | outcome [2] | outcome [5] | outcome [4]

CCN1CCN(c2nc(-c3cccs3)nc3ccccc23)CC1
inactive: outcome [1] | activity change, negative = inhibition [2] 16.7% [at 8 µM] | outcome [4]

Cc1ccc(NC(=O)c2c([N+](=O)[O-])c(C(C)(C)C)nn2C)c(C)c1
inactive: outcome [1] | outcome [2] | outcome [4]

CCNC(=O)C1(C)CCN(C(=O)c2ccccc2F)C1 (stereo unspecified)
inactive: outcome [1] | outcome [2] | outcome [3] | outcome [4]

CC(C)(C)OC(=O)[C@H](Cc1ccccc1)NC(=O)c1nc[nH]c1C(=O)N[C@@H](Cc1ccccc1)C(=O)OC(C)(C)C
inactive: activity change, negative = inhibition [1] -24.7% [at 8 µM] | outcome [2] | outcome [4]

Nn1cnnc1N/N=C\c1ccc(-c2ccccc2[N+](=O)[O-])o1
inactive: outcome [1] | outcome [2] | outcome [3] | outcome [4]

Cn1ccnc1SCc1nc2c(cnn2-c2ccccc2)c(=O)[nH]1
inactive: outcome [1] | outcome [2] | outcome [4]

Cc1ccc(-c2ccc([C@@H]3[C@H](CO)N4CCCCN(C(=O)Nc5cccc(F)c5)C[C@@H]34)cc2)cc1
inactive: outcome [1] | outcome [2] | outcome [3] | outcome [4] | outcome [8] | outcome [9]

Cc1ccc(-c2nc(C)sc2CC(=O)OCC(=O)Nc2cccc([N+](=O)[O-])c2)cc1
inactive: outcome [1] | outcome [2] | outcome [4]

COc1ccc(-n2nc([N+](=O)[O-])c(=NCc3cccnc3)n2O)cc1
inactive: outcome [1] | outcome [2] | outcome [3] | outcome [4]

O=C(Cc1ccccc1)c1ccccc1C(=O)N1CCCCC1
inactive: outcome [1] | outcome [2] | outcome [3] | outcome [4]

O=[N+]([O-])c1cc(-c2nnc(-c3ccccc3)o2)ccc1Oc1ccc(Cl)cc1
inactive: outcome [1] | outcome [2] | outcome [4]

Cc1cc(C)c2c(c1)/C(=N/NC(=O)c1cc(C)oc1C)CCC2
inactive: outcome [1] | outcome [2] | outcome [4]

CO[C@@H]1CN(C)C(=O)c2cc(NC(=O)c3nc4ccccc4s3)ccc2OC[C@H](C)NC[C@H]1C
inactive: outcome [1] | outcome [2] | outcome [3] | outcome [4] | outcome [6] | max activity [7] -38.8% [at 30 µM, stronger effect = lower value] | outcome [8] | outcome [10]

Cc1cc([N+](=O)[O-])nn1CCCC(=O)Nc1sc2c(c1C(N)=O)CCC(C)C2 (stereo unspecified)
inactive: outcome [1] | outcome [2] | outcome [4]

COc1ccc(OCCNC(=O)/C=C/c2ccc([N+](=O)[O-])cc2)cc1
inactive: outcome [1] | outcome [2] | outcome [3] | outcome [4]

COc1ccc(C(=O)NC(=S)NNC(=O)COc2ccccc2)cc1
inactive: outcome [1] | outcome [2] | outcome [4]

Oc1ccc(F)c2cccnc12
inactive: outcome [1] | outcome [5] | outcome [3] | outcome [4]

C[C@H](CO)N1C[C@H](C)[C@@H](CN(C)C(=O)Nc2ccnc(N3CCOCC3)c2)OCc2cnnn2CCCC1=O
inactive: outcome [1] | outcome [2] | outcome [3] | outcome [4] | outcome [6] | max activity [7] 8.36% [at 0.26 µM, stronger effect = lower value] | outcome [8] | outcome [10]

— PubChem BioAssay
